Results on ten compounds are retold here after PubChem BioAssay.

System in one test: not listed separately
Kind of test: small-molecule microarray binders of probe aLefty2, primary screen, biochemical, biotinylated probe, 635/667 nm fluorescence (AID 1094).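 Note: score merges spot fluorescence near 667 nm with spot signal-to-noise ratio.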 Conditions: higher = more signal.
`COC(=O)[C@]1(Cc2ccccc2CN=[N+]=[N-])N=C(c2ccc(OCCCO)cc2)O[C@@H]1c1ccccc1N=[N+]=[N-]` came in with a composite z-score of 0.0269.
On the same count and under the same terms, under `COCCOC(=O)N1C(=O)[C@@]2(c3cc(C#CC4=CCCCC4)ccc31)[C@H](c1ccc(O)cc1)N1[C@H](c3ccccc3)[C@H](c3ccccc3)OC(=O)[C@H]1[C@@H]2C(=O)N1CCc2cc(OC)c(OC)cc2C1` stands 0.0113.
On the same count and under the same terms, then `O=C(c1ccccc1)N1Cc2ccccc2C[C@@]2(N=C(c3ccc(OCCCO)cc3)O[C@H]2c2ccccc2)C1=O`, with -0.0982; and `C=CC[C@]1(C(=O)NCCN2CCOCC2)N=C(c2ccc(OCCCO)cc2)O[C@H]1c1ccccc1`, with 0.0365.

A further test relates to Noggin (protein binding on small-molecule microarray). Briefly: Noggin binders on small-molecule microarray, primary screen, biochemical, 635/667 nm fluorescence (AID 1095).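 Note: score merges 667 nm feature fluorescence with signal to noise over triplicate slides.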 Conditions: 635 nm fluorescence, higher = more signal.
Take `COC(=O)C(CC#Cc1ccc2c(c1)[C@]1(C(=O)N2)[C@H](c2ccccc2OCCO)N2[C@H](c3ccccc3)[C@H](c3ccccc3)OC(=O)[C@H]2[C@@H]1C(=O)N1CCN(c2ncccn2)CC1)C(=O)OC`: the composite z-score is 1.71.
Same read-out and setting: then `COC(=O)[C@@]1(Cc2ccc(F)cc2)[C@H]2c3cc(C(=O)N(C)C)n(Cc4ccc(C(F)(F)F)nc4)c3C[C@H]2CN1C(=O)c1ccccc1`, with 0.108; and `COCCCNC(=O)[C@]1(Cc2ccccc2CN=[N+]=[N-])N=C(c2ccc(OCCCO)cc2)O[C@@H]1c1ccccc1N=[N+]=[N-]`, with 0.0289.
Same read-out and setting: then `[N-]=[N+]=Nc1ccccc1C[C@]1(C(N)=O)COC(c2ccc(OCCCO)cc2)=N1`, with -0.863.
On the same count and under the same terms, then `COc1cc(Cc2cc3c(c(-c4ccccc4)n2)[Si](C(C)C)(C(C)C)OC3)cc(OC)c1OC`, with 0.331; and `COC(=O)C[C@H]1O[C@]2(C(=O)N(C)c3ccccc32)[C@@H](C)[C@@H]1[Si](C)(C)c1ccccc1`, with 1.23.
